Screens deposited in PubChem by National Center for Advancing Translational Sciences (NCATS).
This is a sample that favours compounds with a hit; in the whole collection about 8% have one here.
FMDV inh: blocks foot and mouth disease virus | FMDV antiviral cell-based qHTS | Potency, µM (top dose mostly 57.9 µM), for the others: at the top dose activity change, negative = inhibition, usual class: inhibitors | 410,000 compounds, 1.2% hits; calls by dose curve; tested in HEK293T cells; further: read-out not given here; potency means the concentration at half of the fitted maximal effect; on the % scale 0 is the no-effect control and ±100 the full control effect; nearly all actives have a fitted effect of over 45% in size
MARV entry inh: inhibitors of Marburg virus binding or cell entry. Marburg virus pseudotyped entry inhibition, cell reporter. Potency, µM (highest dose often 37.8 µM), inactives show top-dose activity change, negative = inhibition, hits mostly inhibitors. 300,000 compounds, 1.8% hits. AID 540276; calls by dose curve; tested in HEK293 cells; further: potency means the concentration at half of the fitted maximal effect; on the % scale 0 is the no-effect control and ±100 the full control effect
HCV inhibitor: blocks hepatitis C virus; Potency, µM (highest dose often 41.8 µM), without a hit: at the top dose activity change, negative = inhibition, most hits filed as inhibitors; Huh7.5.1 HCVcc-Cre infection, luciferase reporter, 44 h; 340,000 compounds, 3.4% hits; active means well fitted inhibition curve with a large enough effect; inconclusive means small, poorly fitted or top-dose-only effect, or another doubt; inactive means no such curve, though single readings can be large or run the other way; further: potency means the concentration at half of the fitted maximal effect; on the % scale 0 is the no-effect control and ±100 the full control effect
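Cells (1,000/well) were plated 4 h before compound, then infected with HCVcc-Cre virus (~0.5 moi). After 44 h further culture, infection was read as luciferase luminescence following a 15 min substrate incubation at room temperature.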
HCMV antiviral: human cytomegalovirus inhibition; HFF cells, HCMV-luciferase reporter, 72 h; stronger effect = lower value; 410,000 compounds, 4.5% hits; activity change, negative = inhibition, % at 57.5 µM; AID 1259415; in the data active means activity change below about -60%; inconclusive means no clear call, values can overlap the other calls; inactive means above about -39%; further: on the % scale 0 is the no-effect control and ±100 the full control effect
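Cell-based, HFFs, 1000 cells/well, 16 h 37C; cpds in DMSO + HCMV-luc, MOI 1 PFU/cell; 72 h 37C; OneGlo luminescence after 5 min RT; norm. to buffer vs Salinomycin 10uM.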
SARS PLP yeast: SARS-CoV PLP inhibition in yeast. Potency, µM (highest dose often 32.9 µM), for the others: at the highest dose activity, positive = growth rescue, actives largely listed as activators. S. cerevisiae expressing SARS-CoV PLpro, growth rescue. 330,000 compounds, 0.19% hits. AID 485353; calls by dose curve; further: potency means the concentration at half of the fitted maximal effect; 0% is about no effect; nearly all actives have a fitted effect of over 55% in size
LASV entry inh: inhibitors of Lassa virus binding or cell entry; 300,000 compounds, 1.2% hits; Potency, µM (titrated, usually from 37.9 µM), without a hit: at the highest dose activity change, negative = inhibition, actives largely listed as inhibitors; Lassa virus pseudotype entry inhibition, cell reporter; calls by dose curve; tested in HEK293 cells; further: potency means the concentration at half of the fitted maximal effect; on the % scale 0 is the no-effect control and ±100 the full control effect; nearly all actives have a fitted effect of over 50% in size
* hit, by the source's call; ? = inconclusive; . = not tested or not shown; [ ] = remark or other dose.

SMILES | FMDV inh | MARV entry inh | HCV inhibitor | HCMV antiviral | SARS PLP yeast | LASV entry inh
COc1ccc(-c2cn3nc4c(nc3n2)CCCC4)cc1 | -30% | 5.6µM* | 17% | -1 | -1% | ?
COc1ccc(C(=O)C(CCC(CNC(C)(C)C)C(=O)c2ccc(OC)cc2)CNC(C)(C)C)cc1 (stereo unspecified) | ? | 2.1µM* | ? | -98* | -33% | 4µM*
CC(=O)Oc1ccc(C2C3=C(CC(C)(C)CC3=O)Nc3cc4c(cc32)OCCO4)cc1 (stereo unspecified) | -7% | . | 16% | -5 | 0% | .
Cc1ccc(C)c(S(=O)(=O)NCCOc2nc(NC(C)C)nc(NC(C)C)n2)c1 | . | ? | -29% | 2 | 1% | -15%
Cc1ccc(C(=O)c2cn(Cc3ccccc3)c3ccccc3c2=O)cc1 | -23% | -11%[46.1 µM] | . | -63* | . | -23%[46.1 µM]
COc1cc(C(=O)NCCCN2CCCC2=O)cc(Br)c1OCc1ccccc1 | 0% | . | ? | -26 | 0% | .
Cc1ccc(S(=O)(=O)N(CC(=O)Nc2ccccc2-c2ccccc2)c2ccc(C)cc2C)cc1 | -19% | ? | ? | ? | -4% | ?
c1ccc(OCCNc2nc(NCC3CC3)nc3ccsc23)cc1 | ? | . | . | -39 | . | .
COc1cc(CNCCN2CCOCC2)ccc1OCc1cccc(Cl)c1 | -11% | ? | 8.9µM* | -16 | 3% | ?
COC(=O)Cc1[nH]nc2c1C(C1C=CCCC1)C(C#N)=C(N)O2 (stereo unspecified) | 16µM* | -1% | ? | -8 | 5% | 3%
C#C[C@]1(O)CC[C@H]2[C@H]3CCC4=Cc5oncc5C[C@]4(C)[C@@H]3CC[C@]21C | -30% | 21µM* | . | . | . | .
Cc1cn([C@H]2C[C@H](O)[C@@H](CNCc3cccc(OC4CCCC4)c3)O2)c(=O)[nH]c1=O | ? | . | . | 0 | . | .
Cn1c(=O)[nH]c(=O)c2c1nc(Br)n2Cc1cccc(Br)c1 | -3% | ? | ? | -82* | 15% | ?
CCOc1ccccc1Cn1c(=O)sc2ccccc21 | -14% | -28%[46.1 µM] | 10% | -66* | -2% | 8%
Cc1ccc(-c2nc(-c3ccncc3)no2)cc1 | -23% | ? | ? | 64 | 4% | ?
CCC(=O)c1ccc(OCc2ccc(C(=O)OC)cc2)cc1 | ? | 10µM* | 6% | 70 | 1% | ?
OC[C@@H]1CN(Cc2ccc(-c3ccccc3)cc2)C[C@H](n2cnc3c(NC4CC4)ncnc32)O1 | ? | . | . | -15 | . | .
CCn1c(-c2cccc(OC)c2)nc2cc(NC(C)=O)cc(C(=O)N3CCCC(C(C)=O)C3)c21 (stereo unspecified) | -2% | . | . | . | . | .
CCCCCOc1ccc(C(=O)N(Cc2ccccc2)C2CCS(=O)(=O)C2)cc1 (stereo unspecified) | -12% | . | . | -1 | . | ?
Cc1cccc(NC(=O)CN2C(=O)c3cccnc3Oc3ccc(Cl)cc32)c1C | -6% | . | . | 0 | . | 3%[46.1 µM]
CCN(CC)c1ccc(NC(=O)CSc2nnc3nc(C)cc(C)n23)cc1 | -14% | -22% | 10% | -107* | 9% | 14%
CSc1ncc(Cl)c(C(=O)Nc2nnc(SC)s2)n1 | -23% | -1% | 6% | -3 | -2% | 15%
COc1ccc(/C=N/OCC(=O)NCC(C)C)c(OC)c1 | -17% | 12%[46.1 µM] | -11% | -34 | 1% | -14%[46.1 µM]
COc1ccc(CCCNC(=O)C2Cc3c(-c4cccc(NC(C)=O)c4)ccnc3O2)cc1 (stereo unspecified) | 35µM* | . | . | -61* | . | .
O=C(COC(=O)c1cc([N+](=O)[O-])ccc1N1CCOCC1)Nc1ccccc1OC(F)F | -9% | -13% | ? | 2 | -4% | ?
SMILES | FMDV inh | MARV entry inh | HCV inhibitor | HCMV antiviral | SARS PLP yeast | LASV entry inh
CCS(=O)(=O)Nc1ccc(C2=NN(C(=O)c3ccco3)C(c3cccc(F)c3)C2)cc1 (stereo unspecified) | -4% | . | ? | 17 | 0% | .
COC(=O)c1ccc(OCC(O)CN2C(=O)c3ccccc3S2(=O)=O)cc1 (stereo unspecified) | -6% | 23%[46.1 µM] | 5µM* | -13 | 0% | ?
Cc1cc(C)cc(NC(=O)CCN2C(=O)c3ccccc3Sc3ncccc32)c1 | -5% | . | . | -61* | . | -2%[46.1 µM]
CCOc1ccc(N2C(=O)CN(CC(=O)OC)C2=S)cc1 | 14% | 16%[46.1 µM] | 11% | -69* | -2% | -1%[46.1 µM]
Cc1ccc(-c2nnc(SCC(=O)NNC(=O)COc3cccc4ccccc34)n2C)cc1 | . | 22% | 2% | -3 | 0% | -5%
Cc1cc2nc3n(c2cc1C)C(C)(C(=O)Nc1ccc2ccccc2c1)CCC3 (stereo unspecified) | . | . | . | 32 | . | .
CCOC(=O)c1cc(C#N)c(N2CCN(c3ccccn3)CC2)nc1-c1ccccc1 | -17% | ? | ? | -29 | 0% | ?
O=C(Cc1ccccc1)NNC(=O)Nc1cccc(Cl)c1 | 39% | -10% | 17% | -39 | 1% | -18%
C=CCCc1ccc(C#N)c(SCc2c(C(=O)OCC)c3cc(OC(C)=O)c(Br)cc3n2C)n1 | ? | ? | ? | . | -11% | 7.9µM*
CCOC(=O)C1=CN(Cc2cccc(F)c2)S(=O)(=O)N(C)C1c1ccc2ccccc2c1 (stereo unspecified) | 2% | . | 11µM* | -26 | 12% | .
COc1ccc(-c2noc(-c3ccccc3NC(=O)c3cc(OC)c(OC)c(OC)c3)n2)cc1 | ? | 21%[46.1 µM] | . | -5 | . | 23%[46.1 µM]
CCCCC(=O)NC(c1ccc(Cl)cc1Cl)c1ccc2cccnc2c1O (stereo unspecified) | 10% | ? | ? | -104* | ? | 7.1µM*
O=C1[C@H]2[C@H]3[C@H](O)[C@H](O)C/C(=N/OC[C@@H](O)COCc4ccco4)[C@H]3CC[C@@H]2C(=O)N1C1CCCCC1 | . | -22%[14.2 µM] | . | . | . | .
C/C(=N\NC(=O)c1cccc2ccccc12)c1cccnc1 | -2% | -17%[46.1 µM] | -7% | 2 | 3% | 0%[46.1 µM]
CCOC(=O)c1ccc(NC(=S)N2CCSC2c2ccc(Br)cc2)cc1 (stereo unspecified) | 2% | 7% | ? | -61* | -25% | 5%
Cc1ccc(NC(=O)c2ccc(Cl)c(S(=O)(=O)N3CCc4ccccc43)c2)nc1 | -27% | ? | ? | -79* | . | ?
Cc1cccc(CN2CCC(C(=O)Nc3cccc(-c4cccc(F)c4)c3)CC2)n1 | -26% | . | 7.9µM* | -34 | 0% | .
COc1ccc(C(O)c2nc(-c3cc(F)cc(Cl)c3)cs2)cc1 (stereo unspecified) | -14% | . | . | 0 | . | .
N#CCC(CNc1ncc(C(F)(F)F)cc1Cl)OC(=O)c1ccc(Cl)cc1 (stereo unspecified) | . | 0% | ? | -62* | -22% | -4%
Cc1cc(-c2ccccc2)c(C#N)c(N)n1 | 1% | ? | 7.9µM* | 82 | . | 3%
Cc1cc(C)c(NC(=O)Nc2ccccc2)c(C)n1 | -24% | . | 5% | -16 | 3% | .
Cc1ccc(NC(=O)CC(=O)c2ccc([N+](=O)[O-])cc2)cc1S(=O)(=O)Nc1cccc(Cl)c1 | -20% | ? | 10µM* | ? | 0% | ?
COc1cccc(/C=N/NC(=O)c2ccc(-c3ccccc3)cc2)c1O | -27% | 3.2µM* | ? | -98* | ? | 5.6µM*
